High-throughput results: PubChem, National Center for Advancing Translational Sciences (NCATS)
D2 antagonist: antagonists of human D2 dopamine receptor; AID 485344; P14416; HEK293 TREx D2 cells, calcium flux, dopamine EC80; hit rate 2% among 340,000; inhibition, % at 10 µM; in the data active = inhibition above about 30%; inactive = below that, where a call was filed; also: 0% is about no effect
Target sequence (P14416 whole entry, looked up): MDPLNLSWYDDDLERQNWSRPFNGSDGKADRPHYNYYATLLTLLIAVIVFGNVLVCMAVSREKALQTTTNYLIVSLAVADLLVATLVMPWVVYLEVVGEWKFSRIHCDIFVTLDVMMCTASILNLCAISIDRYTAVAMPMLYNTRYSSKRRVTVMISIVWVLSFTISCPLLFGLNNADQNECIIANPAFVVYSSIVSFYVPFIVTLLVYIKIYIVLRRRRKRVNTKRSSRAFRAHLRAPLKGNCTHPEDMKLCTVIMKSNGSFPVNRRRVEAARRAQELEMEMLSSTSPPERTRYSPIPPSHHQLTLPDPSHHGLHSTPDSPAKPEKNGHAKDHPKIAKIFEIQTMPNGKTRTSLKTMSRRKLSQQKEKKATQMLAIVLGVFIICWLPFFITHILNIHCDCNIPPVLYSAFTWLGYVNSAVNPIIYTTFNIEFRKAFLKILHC
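Dopamine at EC80 is the agonist stimulus; test compounds precede it by 180 s. Calcium flux read kinetically in a force-coupled, inducible HEK293 T-REx D2 cell line.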
D2 ag-1: agonists of human D2 dopamine receptor; activation, % at 2 µM; HEK293 T-REx D2 cells, calcium flux agonist mode; P14416; hit rate 0.53% among 340,000;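 active = activation over 3 SD above normal in the single-dose calcium agonist read, cut at about 30% in these data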; also: 0% is about no effect
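In this primary screen, compounds producing a positive calcium signal within 180 s of addition to tetracycline-induced, force-coupled HEK293 Trex D2 cells are flagged; cells are dye-loaded with a no-wash calcium kit beforehand.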
D2 ag-2: agonists of human D2 dopamine receptor (beta-arrestin). P14416. DiscoveRx PathHunter D2 beta-arrestin, luminescence, 90 min; 100% = 57 uM dopamine signal. activation, % (no concentration beside the values). hit rate 0.084% among 360,000. AID 624465; in the data active = activation above about 40%
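DiscoveRx PathHunter D2 beta-arrestin cells (2,100/well) attached overnight, then compound-stimulated 90 min at 37 C in HBSS/10 mM HEPES/0.1% Tween-20 buffer; beta-galactosidase complementation read by luminescence after 1 h at ambient temperature. Dopamine 57 uM final (EC100) as control.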
D2 PAM-1: positive allosteric modulators of human D2 dopamine receptor; P14416; hit rate 0.34% among 340,000; potentiation, % at 10 µM; AID 485347; HEK293 T-REx D2, calcium flux, EC20 dopamine potentiation;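 active = potentiation over 3 SD above the plate norm, cut at about 30% in these data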; also: 0% is about no effect
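Cells plated with tetracycline inducer and held overnight at 30 C; calcium dye loaded 30–90 min at room temperature; baseline taken, compound added and read 180 s; EC20 dopamine then added and read 180 s.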
D2 PAM-2: potentiates the human D2 dopamine receptor allosterically. P14416. DiscoveRx D2 beta-arrestin cells, luminescence, 90 min; 100% = 57 uM dopamine signal. potentiation, % (test concentration not listed). hit rate 0.23% among 360,000; in the data active = potentiation above about 50%
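PathHunter beta-arrestin assay in DiscoveRx D2 cells. Compounds were added with an EC20 of dopamine (50 nM final) for 90 min at 37 deg C. Luminescence was read 1 h after detection reagent, with 57 uM dopamine as the EC100 control.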
* hit, by the source's call; ! = not confirmed by another sample. Sampled rows, rich in hits. Any-hit rate of the full collection: about 2.4%.

How did Cc1ccccc1NC(=O)Cc1nc(COC(=O)COc2ccccc2C(C)C)cs1 do in these assays?
D2 antagonist: 29; D2 ag-1: 2; D2 ag-2: -3; D2 PAM-1: 5; D2 PAM-2: -1

How did Cn1nc(-c2ccc(Cl)cc2)c2cc(C(=O)N3CCOCC3)sc21 do in these assays?
D2 antagonist: 31*; D2 ag-1: 0; D2 ag-2: 1; D2 PAM-1: 10; D2 PAM-2: -3

How did Cc1cc(N2CCOCC2)nc2ccc(NC(=O)CCC(=O)N3CCN(c4ccccc4)CC3)cc12 do in these assays?
D2 antagonist: -9; D2 ag-1: 2; D2 ag-2: 0; D2 PAM-1: 31*; D2 PAM-2: -4

How did Cc1[nH]c2ccccc2c1/C=N/NC(=O)c1cccc(F)c1 do in these assays?
D2 antagonist: -12; D2 ag-1: -1; D2 ag-2: -9; D2 PAM-1: -7; D2 PAM-2: -6

How did COc1ccccc1Cn1cc(C(=O)c2ccc(C)cc2)c(=O)c2cc(F)cc(F)c21 do in these assays?
D2 ag-1: 0; D2 PAM-1: 1

Results for O=C(Cn1c(=O)nc(-c2ccccc2)c2ccccc21)NCc1ccc(F)cc1 ?
D2 ag-1: 1; D2 PAM-1: 1

Results for Cc1cc(C)c(NC(=O)c2ccc(CN3CCc4ccccc4C3)cc2)c(C)c1 ?
D2 antagonist: 52*; D2 ag-1: 8; D2 ag-2: -1; D2 PAM-1: -24; D2 PAM-2: -43

What do the screens show for `CC(C)CC(=O)Nc1ccc(C(=O)CN2CCN(c3ccc(O)cc3)CC2)cc1`?
D2 antagonist: 0; D2 ag-1: 0; D2 ag-2: 6; D2 PAM-1: 31*; D2 PAM-2: 5

What do the screens show for `COc1ccc(CC(=O)Nc2ccc(S(=O)(=O)NCC3CCCO3)cc2)cc1` (stereo not given)?
D2 antagonist: 32*; D2 ag-1: 0; D2 ag-2: 1; D2 PAM-1: 2; D2 PAM-2: -6

How did O=C(CN1C(=O)CSc2ccc(S(=O)(=O)N3CCCC3)cc21)NCc1ccc(F)cc1Cl do in these assays?
D2 ag-1: 0; D2 PAM-1: -14

How did Cc1ccc(N/C(N)=N/c2nc3c(c(=O)[nH]2)CCCC3)c(C)c1 do in these assays?
D2 antagonist: -10; D2 ag-1: -1; D2 ag-2: 3; D2 PAM-1: -1; D2 PAM-2: -7

Results for CCCSCCCNC(=O)Cn1c(-c2cccs2)cc2ccccc21 ?
D2 PAM-1: 5

Results for COc1cccc(OCC(=O)O)c1 ?
D2 antagonist: 3; D2 ag-1: 0; D2 ag-2: 0; D2 PAM-1: 40*; D2 PAM-2: 3

What do the screens show for `Cc1ccc(Nc2nnc(SCC(=O)NC3CCS(=O)(=O)C3)s2)c(C)c1` (stereo not given)?
D2 antagonist: 39*; D2 ag-1: 1; D2 ag-2: -7; D2 PAM-1: -8; D2 PAM-2: -35

What do the screens show for `CCC1CCCCN1S(=O)(=O)c1ccc(NC(=O)c2cc(=O)c3c(C)cc(C)cc3o2)cc1` (stereo not given)?
D2 ag-1: 0; D2 PAM-1: 11

Results for CCOc1ccc(-c2nnc(NC(=O)Cc3ccc(OC)cc3)o2)cc1 ?
D2 antagonist: 35*; D2 ag-1: 0; D2 ag-2: -4; D2 PAM-1: -8; D2 PAM-2: -7

What do the screens show for `COc1ccccc1NC(=O)C1=C(C)Nc2nc(SCc3cccc(F)c3)nn2C1c1ccc(C(=O)O)cc1` (stereo not given)?
D2 ag-1: 0; D2 PAM-1: 9

How did Cn1nccc1C(=O)N1CCc2ccccc21 do in these assays?
D2 antagonist: 36*; D2 ag-1: 0; D2 ag-2: -5; D2 PAM-1: 1; D2 PAM-2: -4

How did CCOCCCNc1nc2c(C)cccn2c(=O)c1/C=C1\SC(=S)N(CC(C)C)C1=O do in these assays?
D2 antagonist: 18; D2 ag-1: 5; D2 ag-2: -1; D2 PAM-1: 5; D2 PAM-2: 0

Results for CCOc1cccc(OCCOCCN(C)Cc2ccccc2)c1 ?
D2 antagonist: 30*; D2 ag-1: 0; D2 ag-2: -3; D2 PAM-1: -38; D2 PAM-2: -30

Results for COc1cc(-c2coc3c(C(=O)NCc4ccc(OC)c(OC)c4)cccc23)ccc1O ?
D2 ag-2: 68*; D2 PAM-2: -7

How did CC(Sc1nccn1C)C(=O)Nc1ccc(Cl)cn1 (stereo not given) do in these assays?
D2 antagonist: 49*; D2 ag-1: 0; D2 ag-2: 5; D2 PAM-1: -2; D2 PAM-2: -6

How did Cc1nc2cccnc2n1C1CCN(S(=O)(=O)N(C)C)CC1 do in these assays?
D2 ag-1: 1; D2 PAM-1: -6

What do the screens show for `Cc1ccccc1Cn1cnc2c(NS(C)(=O)=O)c(C)c(C)cc21`?
D2 antagonist: 35*; D2 ag-1: 0; D2 ag-2: 1; D2 PAM-1: -5; D2 PAM-2: -3

Results for N#CCC(=O)Nc1ccc(C(=O)OCC(=O)C23CC4CC(CC(C4)C2)C3)cc1 ?
D2 antagonist: 0; D2 ag-1: 1; D2 ag-2: -4; D2 PAM-1: 12; D2 PAM-2: -2

Results for CCOCCc1nn2c(=O)cc(COC(=O)c3ccccc3NC(=O)c3cccs3)nc2s1 ?
D2 PAM-1: -6

What do the screens show for `COc1ccc(N2C(N)=NC(N)=NC2(C)C)cc1`?
D2 antagonist: -13; D2 ag-1: -1; D2 ag-2: -3; D2 PAM-1: 31*; D2 PAM-2: -4

What do the screens show for `CCC1(c2ccc(F)cc2)NC(=O)N(CC(=O)N2CCOCC2)C1=O` (stereo not given)?
D2 antagonist: 13; D2 ag-1: -1; D2 ag-2: -1; D2 PAM-1: -7; D2 PAM-2: -1

How did Nc1c(C(=O)N2CCOCC2)sc2nc3c(cc12)CCC3 do in these assays?
D2 antagonist: 8; D2 ag-1: -1; D2 ag-2: 1; D2 PAM-1: 5; D2 PAM-2: -1

What do the screens show for `Cc1cccc(-c2nc(SCC(=O)Nc3ccc4c(c3)OCO4)c(-c3ccccc3)[nH]2)c1`?
D2 ag-1: 3; D2 PAM-1: -8

What do the screens show for `Cc1ccc(C(=O)CCC(=O)OCC(=O)N2c3ccccc3NC(=O)C2(C)C)cc1`?
D2 ag-2: -1; D2 PAM-2: -18

What do the screens show for `COc1ccccc1-c1nc(CNC(=O)Nc2ccccc2)c(C)o1`?
D2 PAM-1: 2

What do the screens show for `Cc1ccc(CN2CCCNC2=O)cc1`?
D2 ag-2: 0; D2 PAM-2: -4
